Inconclusive results are not listed. A number with no mark means an inactive call. Calls come from the whole dose curve; as a rule, active = well fitted inhibition curve with a large enough effect; inconclusive = small, poorly fitted or top-dose-only effect; inactive = no such curve, though single readings can be large or run the other way.
These molecules were tested on Zika virus NS2B-NS3 protease (unlinked complex) (assay: Primary screen GU Rhodamine qHTS for Zika virus inhibitors: Unlinked NS2B-NS3 protease assay (AID 1347159; note: nearly all actives have a fitted effect of over 60% in size)). Conditions: Recombinant ZIKV NS2B-NS3 protease, Rhodamine110 substrate fluorescence; series mostly up to 107 µM; activity change, negative = inhibition: at the top concentration.
Outline: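 Enzyme 25 nM in Tris-HCl pH 8.0 + 0.01% Tween 20; compounds up to 114 microM, 15 min RT dark; + Rhod110 substrate 1.5 microM; read t0 and 15 min; delta fluorescence → % inhibition → 4-parameter Hill fit.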
For `NC1Nc2ccccc2C1(N)CC1NC(=O)C(Cc2ccccc2)NC(=O)C(Cc2ccccc2)NC1=O` (configuration not stated), the “activity change, negative = inhibition” value was 18.1% [at 57.1 µM].
`O=C(O)Cc1cn([C@@H]2O[C@H](CO)[C@@H](O)[C@H](O)[C@H]2O[C@@H]2O[C@H](CO)[C@@H](O)[C@H](O)[C@H]2O)c2ccccc12` was tested, and the “activity change, negative = inhibition” value was 5.75% [at 57.1 µM].
`CC1(C)CC[C@]2(C(=O)O)CC[C@]3(C)C(=CCC4[C@@]5(C)C[C@H](O)[C@H](O[C@@H]6O[C@H](CO)[C@@H](O)[C@H](O)[C@H]6O)[C@@](C)(CO)C5[C@H](O)C[C@]43C)[C@@H]2C1` (some centres not stated) was tested, and the “activity change, negative = inhibition” value was 50.6% [at 32.5 µM].
With `COC(=O)C1=CO[C@@H](O[C@@H]2O[C@H](CO)[C@@H](O)[C@H](O)[C@H]2O)[C@@H]2C(C)CC(=O)[C@]12O` (some centres not stated) the “activity change, negative = inhibition” value was 51.5% [at 57.1 µM].
In the case of `CC(CC12CCCN1C(=O)C1CCCN1C2=O)OC(N)=O` (configuration not stated), the “activity change, negative = inhibition” value was -6.15%.
With `COC1CC(O[C@H]2CC[C@@]3(C)C(=CC[C@]4(O)C3[C@H](O)[C@@H](O)[C@]3(C)[C@@H]([C@H](C)O)CC[C@@]34O)C2)OC(C)C1OC1CC(OC)C(OC2CC(OC)C(OC3OC(C)C(OC4OC(CO)C(O)C(O)C4O)C(OC)C3O)C(C)O2)C(C)O1` (some centres not stated) the “activity change, negative = inhibition” value was 22.8% [at 32.5 µM].
For `C=C1CCC(OC(C)=O)C2(C)CC3OC(=O)C(C)=C3CC12` (configuration not stated), the “activity change, negative = inhibition” value was 9.41%.
With `NC(=O)C(O[C@@H]1O[C@H](CO[C@@H]2O[C@H](CO)[C@@H](O)[C@H](O)[C@H]2O)[C@@H](O)[C@H](O)[C@H]1O)c1ccccc1` (some centres not stated) the “activity change, negative = inhibition” value was 23.8% [at 57.1 µM].
`C=C(C(=O)O)[C@@H]1CC[C@@]2(C)CC[C@@H](O)C(=C)C2C1` (some centres not stated) was tested, and the “activity change, negative = inhibition” value was -27.1%.
With `COC(=O)C[C@H]1C(C)(C)[C@H](OC(=O)C(C)C)C2CC3=C4CC(=O)O[C@@H](c5ccoc5)[C@]4(C)CCC3[C@@]1(C)C2=O` (some centres not stated) the “activity change, negative = inhibition” value was 8.59% [at 57.1 µM].
For `c1ccc2c(Nc3nnc(-c4ccncc4)s3)cccc2c1`, the “activity change, negative = inhibition” value was 24.7%.
`COc1ccc(CC(=O)NCc2ccccc2-c2ccccc2C(=O)NCCc2cccnc2)cc1` was tested, and the “activity change, negative = inhibition” value was 20.9%.
In the case of `CC1=C2C[C@@]3(C)C(CCC[C@@H]3C)C(O)C2(O)OC1=O` (some centres not stated), the “activity change, negative = inhibition” value was 12.1%.
In the case of `CC1(C)CC[C@]2(C(=O)O[C@@H]3O[C@H](CO)[C@@H](O)[C@H](O)[C@H]3O)CC[C@]3(C)C(=CCC4[C@@]5(C)CC[C@H](O[C@H]6O[C@H](CO)[C@@H](O)[C@H](O[C@@H]7O[C@H](CO)[C@@H](O)[C@H](O)[C@H]7O)[C@H]6O)C(C)(C)C5CC[C@]43C)[C@@H]2C1` (some centres not stated), the “activity change, negative = inhibition” value was 4.5% [at 32.5 µM].
For `C=C1C(OC(C)=O)C(=O)C2C(C)(C)C(O)CCC2(C)C1CC(OC(C)=O)/C(C)=C/COC(C)=O` (configuration not stated), the “activity change, negative = inhibition” value was 21.3% [at 57.1 µM].
In the case of `CC(=O)NC1CC(=O)C23C(=O)NC(Cc4c[nH]c5ccccc45)C2C(C)=C(C)C(O)C3/C=C/CC(C)/C=C(/C)C(O)C1O` (configuration not stated), the “activity change, negative = inhibition” value was -23.6% [at 32.5 µM].
`COC(=O)C1=C[C@@H](O)[C@@H](O)[C@H](O[C@@H]2O[C@H](CO)[C@@H](O)[C@H](O)[C@H]2OC(=O)/C=C/c2ccccc2)C1` was tested, and the “activity change, negative = inhibition” value was 16.4% [at 57.1 µM].
With `COC(=O)C(Cc1ccccc1)NC(=O)c1ccccc1` (configuration not stated) the “activity change, negative = inhibition” value was 0.887%.
For `Fc1ccccc1-c1nc2ccn(Cc3ccc(-c4ccc(C(F)(F)F)cc4C(F)(F)F)nn3)cc-2n1`, the “activity change, negative = inhibition” value was -15.6%.
In the case of `C[C@@H]1O[C@@H](OC(=O)Cc2ccccc2)[C@H](O)[C@H](O)[C@H]1O`, the “activity change, negative = inhibition” value was 4.16%.
For `C=C1C(OC(C)=O)[C@@]23CCC4[C@](C)(C(=O)O)CCC[C@@]4(C)[C@]2(O)CC[C@H]1C3` (some centres not stated), the “activity change, negative = inhibition” value was -8.84%.
In the case of `COC(=O)C1=COC(O[C@@H]2O[C@H](CO)[C@@H](O)[C@H](O)[C@H]2O)C2C(C)C(=O)CC12` (some centres not stated), the “activity change, negative = inhibition” value was -16.6%.
`CC1=C2CC(=O)C(C)CC/C=C(\C)CC2OC1=O` (configuration not stated) was tested, and the “activity change, negative = inhibition” value was 1.65%.
In the case of `C[C@H]1[C@@H](O)[C@H](O)C2[C@]3(C)C([C@@H](O)[C@H]4OC(=O)[C@@H]1[C@@]24C)[C@](C)(O)C=C[C@H]3O[C@@H]1O[C@H](CO)[C@@H](O)[C@H](O)[C@H]1O` (some centres not stated), the “activity change, negative = inhibition” value was 2.36% [at 57.1 µM].
In the case of `CC(=O)O[C@@H]1C[C@@H](C)[C@](O)(CCC2=CC(=O)OC2)[C@@]2(C)CCCC(C)(C)C12` (some centres not stated), the “activity change, negative = inhibition” value was 3.93%.
`COc1c2c(c(C)c3c1C(=O)OC3)OC1(C)CC(O)C34OC(OC)(CC(O)C3(C)C1C2)OC4(C)C` (configuration not stated) was tested, and the “activity change, negative = inhibition” value was -6.58% [at 57.1 µM].
`C[C@@H]1O[C@@H](O[C@H]2[C@H](OC(=O)[C@]34CCC(C)(C)C[C@H]3C3=CCC5[C@@]6(C)CC[C@H](O[C@@H]7O[C@H](CO[C@@H]8OC[C@H](O)[C@H](O)[C@H]8O[C@@H]8OC[C@@H](O)[C@H](O)[C@H]8O)[C@@H](O)[C@H](O)[C@H]7O)C(C)(C)C6CC[C@@]5(C)[C@]3(C)C[C@H]4O)O[C@H](CO)[C@@H](O)[C@@H]2O)[C@H](O[C@@H]2O[C@H](CO)[C@@H](O)[C@H](O)[C@H]2O)[C@H](O)[C@H]1O[C@@H]1OC[C@@H](O)[C@H](O[C@@H]2OC[C@@H](O)[C@H](O)[C@H]2O)[C@H]1O` (some centres not stated) gave an activity change, negative = inhibition of 2.96% [at 19.1 µM].
% is set by controls: 0 for no effect and ±100 for the full control effect.
